From PubChem BioAssay (NCI)
Compounds without any hit were thinned out: in the full panel of roughly 83,000, 20% have a hit.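 Step 1: grow cells in 96-well plates. Step 2: add test compound at a single concentration. Step 3: incubate 48 h. Step 4: record percent growth.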 Unmarked numbers belong to inactive results. Active and inactive are the calls of the source. The calls were made as follows: active = growth percent below 10; inactive = the rest.

tested on: MDA-MB-468 breast; assay: NCI-60 one-dose screen, 48 h (100 = growth as untreated, 0 = no growth, -100 = all killed); conditions: 10 µM unless noted

| SMILES | growth |
| --- | --- |
| Cc1ccc(Nc2nc(SC(C)C)nc(-c3ccccc3)c2C#N)cc1 | 96.7% |
| C=C1C(=O)O[C@H]2[C@H]1CC/C(COC(=O)C(=O)c1cn(C)c3ccc(OC)cc13)=C\CC[C@@]1(C)O[C@@H]21 | -63.6% (active) |
| COc1ccc(/C=C/C(=O)c2ccc(NC(=O)CSc3nnc(-c4cc(OC)c(OC)c(OC)c4)o3)cc2)cc1 | -60.5% (active) |
| Cc1nc(/N=C(\N)NC(=O)Nc2cccc(Cl)c2)sc1C | 55.2% |
| CC(=O)CC(=O)N(C)C | 96.8% |
| CCN1C(=O)N(CC)C2C1NN=c1s/c(=C3\C(=O)N(CC(C)(C)C)c4ccccc43)c(=O)n12 (stereo not given) | 18% |
| COc1ccc(CC(C)=C(c2ccc(OCCN3CCCCCC3)cc2)c2ccc(OCCN3CCCCCC3)cc2)cc1 | -81.2% (active) |
| CCN(CC)CCCC(C)NCc1ccccc1 (stereo not given) | 112% |
| CC(C)(C)c1ccc(C2CC(=O)C3=C(C2)Nc2ccccc2N(C(=O)c2ccccc2Cl)C3c2ccc(F)cc2)cc1 (stereo not given) | -20.1% (active) |
| O=C(Nc1ccccc1OC(=O)c1ccccc1)c1ccccc1 | 59% |
| Cc1ccc(-n2c(=S)[nH]c3sc4c(c3c2=O)CCC(=O)C4)cc1 | 51.1% |
| CC[C@H](C)C(=O)O[C@H]1CCC=C2C=C[C@H](C)[C@H](CC[C@@H]3CC=CC(=O)O3)[C@H]21 | 85% |
| C#CCNC(=O)CC[C@]1(C)[C@H]2CC[C@@H]3[C@@H]([C@@](C)(O)CCC=C(C)C)CC[C@@]3(C)[C@]2(C)CC[C@H]1C(=C)C | 48.5% [100 µM] |
| Cc1ccc(/C=C(/C#N)n2nnc3cccc(F)c32)cc1 | -16.1% (active) |
| O=C1/C(=C/C(Cl)=C/c2ccccc2)SC(=S)N1CCc1ccc(O)cc1 | -36.2% (active) |
| CS(=O)(=O)Nc1ccc(Nc2c3ccccc3nc3cc([N+](=O)[O-])ccc23)cc1 | -43.3% (active) |
| COc1ccc(-c2cc(-c3ccc(Cl)cc3)nc(SCCCCCCC(=O)NO)n2)cc1OC | 55.2% |
| COc1ccc(/C=C/C(=O)c2ccc(B(O)O)cc2)cc1O | 66.8% |
| COc1cc(/C=C/c2cc(O)c3cc(C(C)=O)c(=O)oc3c2)cc2c1O[C@]1(C)CC[C@@H](O)C(C)(C)[C@H]1C2 | 65% |
| CCOC(=O)c1c(Nc2ccccc2)nn2c(-c3ccccc3)ccnc12 | 98% |
| C[C@]12O[C@H]1[C@H](O)c1c(cc(O)c3c1C(=O)c1cccc(O)c1-3)C2=O | 83.3% |
| O=C(CSc1nc2ccccc2c(=O)n1CCc1ccccc1)Nc1ccc(S(=O)(=O)Nc2ccc(Cl)nn2)cc1 | 103% |
| CC1=CC(=O)c2ccccc2C1=O | 111% |
| O=C1c2cc(Br)ccc2Oc2cc([N+](=O)[O-])ccc2N1c1ccc(I)cc1F | 105% |
| O=C(Nc1ccc(OS(=O)(=O)c2ccccc2)cc1)C12CC3CC(CC(C3)C1)C2 | 40.5% |
